These results are taken from PubChem BioAssay.

Results filed as inconclusive are left out. Active and inactive are the calls of the source.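 Rule for the calls, unless noted: active = inhibition above the screen-wide mean plus 3 SD, about 51%; inactive = the rest.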

Assay [1] in a line: yeast TOR pathway RPL19A-GFP modulators, primary screen, cell-based, S. cerevisiae, multiplex flow cytometry (AID 1862; in the data active = percent of DMSO control GFP below about 86%;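 note: lower values mimic rapamycin by blocking the RPL19A rise seen in DMSO cells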). The note with it: S. cerevisiae RPL19A-GFP strain, flow cytometry fluorescence, 3 h; at 10 µM; stronger effect = lower value.
Assay [2] in a line: modulators of MEP2-GFP levels in yeast, primary screen, S. cerevisiae, multiplex flow cytometry (AID 1867;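 active = GFP response, as percent of the DMSO control, above the screen-wide mean plus 3 SD, about 139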;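 note: median GFP channel fluorescence of barcode-gated MEP2-GFP cells measured by flow cytometry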). The note with it: S. cerevisiae MEP2-GFP strain, 3 h, at 10 µM, stronger effect = higher value, 100% means same as DMSO wells.
Assay [3] is described as follows: modulators of CIT2-GFP expression in yeast, primary screen, S. cerevisiae, GFP fusion, multiplex flow cytometry (AID 1870;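 active = percent response above a set limit, the screen-wide mean plus 3 SD, cut at about 130% in these data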;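 note: barcoded CIT2-GFP strain pooled with four other GFP strains with rapamycin as positive control; median GFP fluorescence per well over plate mean of DMSO wells so 100% = DMSO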). The note with it: 3 h, at 10 µM, stronger effect = higher value.
Assay [4] can be described thus: modulators of LAP4-GFP expression in yeast, primary screen, S. cerevisiae, multiplex flow cytometry (AID 1873;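 active = GFP signal, as percent of the solvent control, above the screen mean plus 3 SD, about 149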). As to conditions: 3 h, at 10 µM, stronger effect = higher value.
A short description of assay [5]: modulators of AGP1-GFP expression in yeast TOR pathway, primary screen, cell-based, multiplex flow cytometry, S. cerevisiae (AID 1887;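 active = GFP signal above the screen-wide mean plus 3 SD, that is over about 124.5% of the solvent control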;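 note: AGP1-GFP fusion strain of S. cerevisiae within a five-strain barcoded multiplex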). The note with it: 3 h, at 10 µM, stronger effect = higher value.
Assay [6] is described as follows: inhibitors of CD8+ T cell-vesicle binding, pilot screen, LFA-1/ICAM-1 modulator project, MLPCN validation set, flow cytometry (AID 2523;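 active = response below a set limit, under 55% cells CD8-positive and vesicle-bound, and CD8 cells' 90th-percentile brightness under 279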;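 for vesicle binding response: mean PE anti-B7-1 fluorescence of CD8+ cells relative to row control; 100% = QL9-loaded vesicles with DMSO vehicle in the same plate row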). As to conditions: 2C mouse CD8+ T cells, at 7 µM, stronger effect = lower value; double positive events: measured here: CD8+/vesicle+ event percentage.
Assay [7] deals with Integrin beta-1 (Homo sapiens) + Integrin alpha-4 (Homo sapiens) (UniProt P13612+P05556). The assay can be described thus: inhibition of HUTS-21 binding to VLA-4, pilot screen, VLA-4 allosteric modulator project, U937 cells, HUTS-21 mAb, flow cytometry, validation set (AID 2674;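 active = inhibition above 50%, about 3 SD of the validation set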;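 note: antibody binding induced by the VLA-4 ligand LDV present at three times its Kd; 0% = LDV ligand with antibody and no compound and 100% = antibody without LDV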). The note with it: HUTS-21 LIBS mAb binding, at 6.7 µM, stronger effect = higher value, binding induced by LDV ligand.
Integrin beta-1 (Homo sapiens) + Integrin alpha-4 (Homo sapiens), sequence (P05556 whole entry, looked up): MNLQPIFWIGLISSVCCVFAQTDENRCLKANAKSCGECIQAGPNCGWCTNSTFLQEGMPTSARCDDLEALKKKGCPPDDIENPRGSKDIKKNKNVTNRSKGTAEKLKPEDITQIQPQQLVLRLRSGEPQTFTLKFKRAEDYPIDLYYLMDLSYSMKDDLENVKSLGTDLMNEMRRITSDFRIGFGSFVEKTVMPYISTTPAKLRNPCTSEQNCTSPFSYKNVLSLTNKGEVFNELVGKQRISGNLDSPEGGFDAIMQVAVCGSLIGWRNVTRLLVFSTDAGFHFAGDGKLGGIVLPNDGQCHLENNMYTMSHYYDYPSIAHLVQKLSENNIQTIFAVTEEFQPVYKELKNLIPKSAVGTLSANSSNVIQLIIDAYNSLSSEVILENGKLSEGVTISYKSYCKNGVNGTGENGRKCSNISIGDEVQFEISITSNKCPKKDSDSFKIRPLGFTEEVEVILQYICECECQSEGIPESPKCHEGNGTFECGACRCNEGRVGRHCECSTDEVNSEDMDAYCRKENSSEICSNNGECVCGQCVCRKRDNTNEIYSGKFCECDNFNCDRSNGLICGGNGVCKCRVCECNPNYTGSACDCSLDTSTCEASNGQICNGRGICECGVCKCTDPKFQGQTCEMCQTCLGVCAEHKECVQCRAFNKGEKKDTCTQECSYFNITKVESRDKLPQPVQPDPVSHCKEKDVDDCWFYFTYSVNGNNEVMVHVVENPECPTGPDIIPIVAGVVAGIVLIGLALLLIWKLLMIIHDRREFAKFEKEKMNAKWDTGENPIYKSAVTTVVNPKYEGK
Integrin beta-1 (Homo sapiens) + Integrin alpha-4 (Homo sapiens), sequence (P13612 whole entry, looked up): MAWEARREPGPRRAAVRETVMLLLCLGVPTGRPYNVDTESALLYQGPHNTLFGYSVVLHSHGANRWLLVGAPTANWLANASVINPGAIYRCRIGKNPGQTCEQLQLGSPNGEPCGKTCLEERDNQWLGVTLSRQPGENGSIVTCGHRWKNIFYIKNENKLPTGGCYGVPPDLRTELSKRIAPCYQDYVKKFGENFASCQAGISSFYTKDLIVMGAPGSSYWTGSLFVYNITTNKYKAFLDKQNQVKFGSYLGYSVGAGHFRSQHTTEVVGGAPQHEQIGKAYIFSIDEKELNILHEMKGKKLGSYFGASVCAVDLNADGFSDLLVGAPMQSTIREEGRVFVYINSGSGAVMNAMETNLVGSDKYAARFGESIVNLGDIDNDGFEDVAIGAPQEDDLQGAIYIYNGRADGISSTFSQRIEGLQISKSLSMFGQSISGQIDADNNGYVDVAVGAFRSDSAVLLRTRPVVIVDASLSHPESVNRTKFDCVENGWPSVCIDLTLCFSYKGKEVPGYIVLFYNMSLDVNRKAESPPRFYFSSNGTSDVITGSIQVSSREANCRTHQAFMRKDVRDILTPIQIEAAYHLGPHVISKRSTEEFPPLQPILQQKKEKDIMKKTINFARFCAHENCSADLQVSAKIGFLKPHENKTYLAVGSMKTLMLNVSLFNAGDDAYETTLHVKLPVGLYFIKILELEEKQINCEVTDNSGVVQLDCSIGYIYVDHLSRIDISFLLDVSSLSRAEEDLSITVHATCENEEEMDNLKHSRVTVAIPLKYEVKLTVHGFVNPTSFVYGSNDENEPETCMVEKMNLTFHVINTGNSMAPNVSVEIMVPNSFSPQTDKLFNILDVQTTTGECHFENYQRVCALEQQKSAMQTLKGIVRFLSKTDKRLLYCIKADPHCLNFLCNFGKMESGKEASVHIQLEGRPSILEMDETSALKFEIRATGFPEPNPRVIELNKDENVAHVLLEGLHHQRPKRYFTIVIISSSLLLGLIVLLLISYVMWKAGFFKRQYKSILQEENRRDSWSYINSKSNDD

Assay [8] can be described thus: superoxide lowering in aged yeast cells, pilot screen, validation compound set (AID 2706;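 active = superoxide response below 65% of plate, a cut near 3 SD across the whole screen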;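 note: yeast exposed to compound for one week at 30 degrees C before staining; 100% = mean of all compound wells on the same plate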). As to conditions: S. cerevisiae aging, superoxide DHE fluorescence; at 10 µM; stronger effect = lower value.
Assay [9] concerns the target Beta-adrenergic receptor kinase 1 (Homo sapiens) (UniProt P25098). The assay can be described thus: GRK2 binders displacing RNA aptamer, biochemical, validation, human GRK2, bead flow cytometry (AID 488806;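 active = aptamer binding inhibition above 30%, about 3 SD of noise from non-fluorescent compounds; inactive = inhibition at or below 30%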). The note with it: bead-bound GRK2, FAM-aptamer displacement, at 10 µM, stronger effect = higher value.
In assay [10] the target is Beta-2 adrenergic receptor (Homo sapiens) (UniProt P07550). The experiment in a line: beta2AR agonists driving receptor internalization, pilot screen, cell-based, FAP fluorogen, flow cytometry, validation set (AID 504459;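 active = percent response above 42, roughly 3 SD of non-fluorescent test compounds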;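 note: agonist-driven loss of surface beta2AR via internalization measured by FAP dye flow cytometry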). As to conditions: Am2.2-beta2AR cells, FAP surface receptor flow cytometry; at 10 µM; stronger effect = higher value.
Beta-2 adrenergic receptor (Homo sapiens), sequence (P07550 whole entry, looked up): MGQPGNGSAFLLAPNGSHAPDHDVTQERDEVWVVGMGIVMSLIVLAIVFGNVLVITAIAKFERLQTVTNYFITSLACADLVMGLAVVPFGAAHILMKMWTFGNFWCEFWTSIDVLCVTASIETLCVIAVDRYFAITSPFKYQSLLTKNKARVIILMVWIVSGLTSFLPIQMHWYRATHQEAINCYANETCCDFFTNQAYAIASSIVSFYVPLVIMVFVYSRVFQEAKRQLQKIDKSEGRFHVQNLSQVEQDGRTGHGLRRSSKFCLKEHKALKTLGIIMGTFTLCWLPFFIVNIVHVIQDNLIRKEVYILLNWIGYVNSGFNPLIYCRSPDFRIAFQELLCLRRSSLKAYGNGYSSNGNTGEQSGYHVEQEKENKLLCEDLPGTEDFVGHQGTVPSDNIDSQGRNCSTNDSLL
Assay [11] concerns the target AP-2 complex subunit beta (Homo sapiens) (UniProt P63010). The experiment in a line: inhibitors of arrestin peptide binding to AP2, pilot screen, biochemical, validation set, GST-AP2 beads, flow cytometry (AID 504541;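 active = inhibition above 54%, about 3 SD of non-fluorescent compounds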;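 note: AP2 carries R879A mutation and is captured from E. coli lysate; bead-bound FITC arrestin peptide fluorescence measuring arrestin peptide binding to AP2; 0% = DMSO wells and 100% = excess unlabeled arrestin peptide control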). The note with it: FITC arrestin peptide, at 10 µM, stronger effect = higher value, AP2 beta2 appendage fragment, R879A mutant.
Assay [12] in a line: yeast V-ATPase proton transport modulators, S. cerevisiae, pHLuorin, HTS validation (AID 504600; in the data active = response above about 15%;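 note: plate controls were DMSO for no effect and reference compound for full effect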). The note with it: S. cerevisiae pHLuorin cytosolic pH, at 10 µM, stronger effect = higher value.
For assay [13], the system named is anti-desmoglein-3 scFv antibody binding to human DSG3. The assay can be described thus: inhibitors of anti-DSG3 scFv binding to DSG3, pilot screen, biochemical, validation compound set, bead-based, flow cytometry (AID 588368;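 active = binding below the plate cutoff, the plate median minus 3 SD, with a reading above zero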;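 note: signal is the median channel fluorescence of bead-bound GFP antibody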). The note with it: Protein G beads, DSG3-Fc, scFv-GFP binding, at 10 µM, stronger effect = lower value.
The nature of assay [14]: inhibitors of fungal efflux pumps CDR1, CDR2, MDR1, pilot screen, validation compound set, multiplex, phenotypic (AID 588506;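 active = efflux inhibition above 0.42, the validation set average plus 4 SD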;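 note: Nile Red retained in cells so higher fluorescence means more efflux inhibition; 0 = negative control wells and 1 = enniatin B 25 µM full block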). The note with it: S. cerevisiae pump-expressing triplex, Nile Red efflux flow cytometry; at 10 µM; stronger effect = higher value; the pumps come from Candida albicans.
In assay [15] the target is ATP-binding cassette sub-family B member 6 (Homo sapiens) (UniProt Q9NP58). The assay can be described thus: ABCB6 transporter inhibitors, pilot screen, K562-ABCB6 cells, flow cytometry, validation set (AID 588550).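 Note: 0% = DMSO wells and 100% = benzethonium chloride 70 µM positive control.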 The note with it: K562-ABCB6 porphyrin accumulation, 1 h, at 10 µM, stronger effect = higher value.
ATP-binding cassette sub-family B member 6 (Homo sapiens), sequence (Q9NP58 whole entry, looked up): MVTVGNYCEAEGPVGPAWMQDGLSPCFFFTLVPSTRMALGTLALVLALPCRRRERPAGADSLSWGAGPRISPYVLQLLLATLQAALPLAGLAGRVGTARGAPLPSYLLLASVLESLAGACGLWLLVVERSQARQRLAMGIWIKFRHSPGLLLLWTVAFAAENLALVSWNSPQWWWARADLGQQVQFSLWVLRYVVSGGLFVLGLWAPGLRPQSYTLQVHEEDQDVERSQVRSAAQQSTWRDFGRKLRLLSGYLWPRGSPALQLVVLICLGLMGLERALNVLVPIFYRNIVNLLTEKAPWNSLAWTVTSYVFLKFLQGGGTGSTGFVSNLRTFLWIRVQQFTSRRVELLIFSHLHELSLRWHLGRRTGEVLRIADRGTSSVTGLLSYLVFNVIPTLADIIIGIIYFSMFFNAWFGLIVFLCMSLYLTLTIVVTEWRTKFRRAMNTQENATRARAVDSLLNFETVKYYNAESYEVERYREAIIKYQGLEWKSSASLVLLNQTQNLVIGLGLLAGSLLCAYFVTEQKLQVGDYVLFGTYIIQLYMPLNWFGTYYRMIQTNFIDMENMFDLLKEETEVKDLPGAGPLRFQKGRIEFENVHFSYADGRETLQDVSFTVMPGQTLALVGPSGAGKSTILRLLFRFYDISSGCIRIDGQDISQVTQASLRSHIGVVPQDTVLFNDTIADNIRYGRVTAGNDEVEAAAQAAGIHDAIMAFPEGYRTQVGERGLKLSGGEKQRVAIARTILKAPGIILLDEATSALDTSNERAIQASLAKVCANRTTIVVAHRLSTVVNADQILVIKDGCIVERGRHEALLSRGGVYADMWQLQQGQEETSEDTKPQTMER
Assay [16] can be described thus: promoters of myeloid differentiation in arrested cells, primary screen, cell-based, GFP/MAC1 double positive, flow cytometry, validation set (AID 588685;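 active = differentiation response of at least 50%, scaled between solvent and reference control, from cells with both markers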;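 note: compound exposure lasts four days before antibody staining and flow analysis; 0% = DMSO wells and 100% = 5 µM fulvestrant positive control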). The note with it: ER-HoxA9 marrow cells, stronger effect = higher value, normalized: vehicle 0, fulvestrant 100.

Beta-adrenergic receptor kinase 1 (Homo sapiens), sequence (P25098 whole entry, looked up): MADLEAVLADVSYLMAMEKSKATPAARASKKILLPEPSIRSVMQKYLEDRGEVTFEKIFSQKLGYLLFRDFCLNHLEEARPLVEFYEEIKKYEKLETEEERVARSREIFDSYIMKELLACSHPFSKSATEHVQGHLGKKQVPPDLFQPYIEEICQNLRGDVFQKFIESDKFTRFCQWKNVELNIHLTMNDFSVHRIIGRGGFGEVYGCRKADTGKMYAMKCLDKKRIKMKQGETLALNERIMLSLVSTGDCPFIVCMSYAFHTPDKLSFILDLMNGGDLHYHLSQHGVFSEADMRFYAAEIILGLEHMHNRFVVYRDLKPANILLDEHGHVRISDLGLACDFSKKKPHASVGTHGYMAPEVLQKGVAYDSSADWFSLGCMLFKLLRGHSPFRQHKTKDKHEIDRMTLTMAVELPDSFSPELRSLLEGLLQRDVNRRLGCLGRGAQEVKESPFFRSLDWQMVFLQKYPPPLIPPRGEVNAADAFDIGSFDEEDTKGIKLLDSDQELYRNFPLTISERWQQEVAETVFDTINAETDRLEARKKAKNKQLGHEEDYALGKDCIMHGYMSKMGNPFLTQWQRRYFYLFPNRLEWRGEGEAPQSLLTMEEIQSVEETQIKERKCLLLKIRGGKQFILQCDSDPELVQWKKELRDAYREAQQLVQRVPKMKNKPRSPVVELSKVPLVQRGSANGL
AP-2 complex subunit beta (Homo sapiens), sequence (P63010 whole entry, looked up, the tested form may be a part, one chain of several): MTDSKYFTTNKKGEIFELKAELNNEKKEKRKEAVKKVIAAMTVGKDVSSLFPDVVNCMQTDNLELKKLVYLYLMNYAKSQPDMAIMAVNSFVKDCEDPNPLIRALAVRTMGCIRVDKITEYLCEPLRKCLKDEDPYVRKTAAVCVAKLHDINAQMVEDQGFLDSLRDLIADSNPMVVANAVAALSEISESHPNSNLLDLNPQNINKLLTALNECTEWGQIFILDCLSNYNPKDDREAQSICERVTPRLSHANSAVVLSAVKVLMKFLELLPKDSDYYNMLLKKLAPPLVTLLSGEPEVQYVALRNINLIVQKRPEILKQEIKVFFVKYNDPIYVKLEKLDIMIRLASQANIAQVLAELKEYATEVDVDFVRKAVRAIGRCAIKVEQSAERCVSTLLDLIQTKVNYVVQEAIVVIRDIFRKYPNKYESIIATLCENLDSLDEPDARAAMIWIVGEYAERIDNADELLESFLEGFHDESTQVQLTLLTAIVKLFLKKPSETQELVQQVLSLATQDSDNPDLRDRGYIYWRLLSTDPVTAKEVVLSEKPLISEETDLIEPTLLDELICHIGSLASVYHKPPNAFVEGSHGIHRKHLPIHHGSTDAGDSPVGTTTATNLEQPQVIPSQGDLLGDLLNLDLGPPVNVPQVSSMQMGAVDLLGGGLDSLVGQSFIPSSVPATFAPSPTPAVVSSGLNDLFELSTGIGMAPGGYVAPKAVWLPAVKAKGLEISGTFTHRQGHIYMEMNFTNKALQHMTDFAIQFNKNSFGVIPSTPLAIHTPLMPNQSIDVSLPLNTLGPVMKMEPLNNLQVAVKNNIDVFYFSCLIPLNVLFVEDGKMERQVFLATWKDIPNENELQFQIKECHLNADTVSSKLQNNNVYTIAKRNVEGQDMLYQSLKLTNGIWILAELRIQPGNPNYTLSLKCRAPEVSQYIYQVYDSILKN

With `COc1ccc(CCN=CC2=C(O)CC(C)(C)CC2=O)cc1`, the percent of DMSO control GFP in assay [1] was 109% (inactive). For the same compound, the figures for the GFP response vs DMSO in assay [2] and in [4] were 106% (inactive) and 91.4% (inactive), respectively. Besides, the percent response of DMSO control in assay [3] was 106% (inactive). In [5], the GFP response, % of DMSO is 102% (inactive). Besides, the double positive events in [6] turned out to be 62.4%. Moreover, the vesicle binding response in [6] is 6690% (inactive). Besides, the inhibition was -2.53% (inactive) in assay [7], -11.8% (inactive) in assay [11] and 3% (inactive) in assay [15]. Besides, the superoxide response (% of plate) in assay [8] is 91.4% (inactive). The aptamer binding inhibition in assay [9] is -2% (inactive). The response in assay [10] was -5.19% (inactive); in assay [12] it was 2.74% (inactive). The binding (% of control) in assay [13] was 101% (inactive). Further, the efflux inhibition (fraction of control) in assay [14] is 0.02 (inactive). Further, in [16], the differentiation response is 1.22% (inactive).
Consider `O=C1Cc2ccccc2C(c2ccccc2)N1` (stereo not given), for which the percent of DMSO control GFP in assay [1] was 98.8% (inactive). The GFP response vs DMSO was 108% (inactive) in assay [2] and 90.1% (inactive) in [4]. Also, the percent response of DMSO control in [3] was 101% (inactive). Besides, in assay [5], the GFP response, % of DMSO was 102% (inactive). In assay [6], this compound had a double positive events of 64.9%. Moreover, the vesicle binding response in [6] was 449% (inactive). Also, the inhibition in [7] is -19.1% (inactive); in assay [11] it was 56.3% (active); in [15] it was 9% (inactive). In addition, in [8], the superoxide response (% of plate) is 112% (inactive). The aptamer binding inhibition in assay [9] is -3% (inactive). Further, the response in [10] was -4.45% (inactive); in assay [12] it was -7.51% (inactive). Also, the binding (% of control) in assay [13] is 95.9% (inactive). Besides, the efflux inhibition (fraction of control) in assay [14] is 0.11 (inactive). For the same compound, the differentiation response in assay [16] is 53% (active).
As for `CC(C[N+](C)(C)C)OC(N)=O` (stereo not given), the percent of DMSO control GFP in assay [1] was 100% (inactive). Also, the GFP response vs DMSO in assay [2] is 98.6% (inactive); in assay [4], 104% (inactive). Besides, the percent response of DMSO control in [3] was 89.9% (inactive). In [5], the GFP response, % of DMSO was 110% (inactive). This compound had a double positive events in assay [6] of 66.5%. In addition, the vesicle binding response in assay [6] is 164% (inactive). For the same compound, the results for the inhibition in [7], in assay [11] and in [15] were 11.7% (inactive), -15.8% (inactive) and 12% (inactive), respectively. For the same compound, the superoxide response (% of plate) in assay [8] was 96.5% (inactive). In addition, the aptamer binding inhibition in [9] is 2% (inactive). Further, the response in [10] was -16.4% (inactive); in [12], 0.77% (inactive). Moreover, the binding (% of control) in assay [13] is 103% (inactive). The efflux inhibition (fraction of control) in assay [14] is 0.08 (inactive). In addition, the differentiation response in assay [16] was 0% (inactive).
As to `CC1=NN(C(=O)c2ccc(Br)cc2)C(O)(c2ccccc2)C1` (stereo not given), the percent of DMSO control GFP in [1] was 100% (inactive). Further, the GFP response vs DMSO was 96.6% (inactive) in assay [2] and 109% (inactive) in [4]. The percent response of DMSO control in assay [3] was 102% (inactive). Also, in assay [5], the GFP response, % of DMSO was 103% (inactive). In assay [6], this compound registered a double positive events of 64.3%. In addition, the vesicle binding response in assay [6] was 165% (inactive). The inhibition in assay [7] was 13.7% (inactive); in [11], -5.19% (inactive); in assay [15] it was -9% (inactive). In addition, in [8], the superoxide response (% of plate) was 86.9% (inactive). In addition, the aptamer binding inhibition in [9] is 0% (inactive). Besides, the response is 5.99% (inactive) in assay [10] and -3.1% (inactive) in assay [12]. Moreover, the binding (% of control) in [13] is 96.8% (inactive). Moreover, in assay [14], the efflux inhibition (fraction of control) is 0.36 (inactive). Further, the differentiation response in assay [16] was -4.57% (inactive).
As to `CCOC(=O)N1c2ccccc2C=CC1OCC` (stereo not given), in [1], the percent of DMSO control GFP was 103% (inactive). Also, the GFP response vs DMSO in assay [2] was 97.7% (inactive); in assay [4], 108% (inactive). Besides, the percent response of DMSO control in assay [3] was 102% (inactive). Also, in [5], the GFP response, % of DMSO is 109% (inactive). In assay [6], the double positive events came out at 57%. Besides, in [6], the vesicle binding response was 109% (inactive). Also, the inhibition in assay [7] was 2.93% (inactive); in assay [11] it was -6.59% (inactive); in assay [15] it was -3% (inactive). For the same compound, in assay [8], the superoxide response (% of plate) was 110% (inactive). Besides, in assay [9], the aptamer binding inhibition is 3% (inactive). For the same compound, the response in assay [10] is 2.04% (inactive); in assay [12], -0.43% (inactive). Besides, in assay [13], the binding (% of control) was 103% (inactive). Besides, the efflux inhibition (fraction of control) in assay [14] was -0.29 (inactive). In [16], the differentiation response was -13.3% (inactive).
